# Results published in PubChem BioAssay AID1159580 (chemical genetic matrix, 2015).
# In all, about 5,500 compounds went through this assay and about 2,000 (36%) were called active. Roughly 18% stayed inconclusive and do not appear here. This is one part of the list. A number with no mark means an inactive call. Rule as the data show it: active = normalized growth mostly below about 0.91 (no sharp cut-off); inconclusive = no clear call, values can overlap the other calls; inactive = mostly above about 0.92.
# Test: chemical genetic growth profiling, strain panel (AID 1159580);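 also: tested at 20 µM; growth read once vehicle control cultures reached saturation at 30 °C; 1 = growth at the plate median or of vehicle wells; lower values mean less growth of the strain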
# Conditions: growth OD
# [1] = S. cerevisiae deletion strains, locus YAL013W, strain DEP1, active compounds read low
# [2] = S. cerevisiae deletion strains, locus YBR229C, strain ROT2, active compounds read low
# [3] = S. cerevisiae deletion strains, locus YDL101C, strain DUN1, active compounds read low
# [4] = S. cerevisiae deletion strains, locus YDR150W, strain NUM1, active compounds read low
# [5] = S. cerevisiae deletion strains, locus YEL061C, strain CIN8, active compounds read low
# [6] = S. cerevisiae deletion strains, locus YGR078C, strain PAC10, active compounds read low
# [7] = S. cerevisiae deletion strains, locus YHR030C, strain SLT2, active compounds read low
# [8] = S. cerevisiae deletion strains, locus YJR043C, strain POL32, active compounds read low
# [9] = S. cerevisiae deletion strains, locus YJR075W, strain HOC1, active compounds read low
# [10] = S. cerevisiae deletion strains, locus YLR039C, strain RIC1, active compounds read low
# [11] = S. cerevisiae deletion strains, locus YLR262C, strain YPT6, active compounds read low
# [12] = S. cerevisiae deletion strains, locus YMR263W, strain SAP30, active compounds read low
# [13] = S. cerevisiae deletion strains, locus YMR307W, strain GAS1, active compounds read low
# [14] = S. cerevisiae deletion strains, locus YNL153C, strain GIM3, active compounds read low
# [15] = S. cerevisiae deletion strains, locus YNL322C, strain KRE1, active compounds read low
# [16] = S. cerevisiae deletion strains, locus YOL006C, strain TOP1, active compounds read low
# [17] = S. cerevisiae deletion strains, locus YPL055C, strain LGE1, active compounds read low
# [18] = S. cerevisiae deletion strains, locus YPL241C, strain CIN2, active compounds read low
smiles,measurement,setting,value
CCCCCCC(C)OC(=O)COc1cc(Cl)c(Cl)cc1Cl (stereo not given),normalized growth,[1],0.994
same,normalized growth,"S. cerevisiae deletion strains, locus YBR021W, strain FUR4, active compounds read low",0.985
same,normalized growth,[2],1
same,normalized growth,"S. cerevisiae deletion strains, locus YCL029C, strain bik1, active compounds read low",0.992
same,normalized growth,"S. cerevisiae deletion strains, locus YDL035C, strain GPR1, active compounds read low",1
same,normalized growth,"S. cerevisiae deletion strains, locus YDL074C, strain BRE1, active compounds read low",1
same,normalized growth,[3],1
same,normalized growth,"S. cerevisiae deletion strains, locus YDL134C, strain PPH21, active compounds read low",1.01
same,normalized growth,"S. cerevisiae deletion strains, locus YDL185W, strain tfp1, active compounds read low",0.995
same,normalized growth,"S. cerevisiae deletion strains, locus YDL192W, strain arf1, active compounds read low",0.995
same,normalized growth,"S. cerevisiae deletion strains, locus YDR101C, strain arx1, active compounds read low",0.993
same,normalized growth,[4],1
same,normalized growth,"S. cerevisiae deletion strains, locus YDR162C, strain NBP2, active compounds read low",0.964
same,normalized growth,"S. cerevisiae deletion strains, locus YDR318W, strain mcm21, active compounds read low",0.989
same,normalized growth,"S. cerevisiae deletion strains, locus YDR388W, active compounds read low",0.992
same,normalized growth,"S. cerevisiae deletion strains, locus YDR502C, strain sam2, active compounds read low",0.997
same,normalized growth,[5],1
same,normalized growth,"S. cerevisiae deletion strains, locus YER110C, active compounds read low",0.993
same,normalized growth,"S. cerevisiae deletion strains, locus YER155C, strain BEM2, active compounds read low",0.984
same,normalized growth,"S. cerevisiae deletion strains, locus YER167W, strain BCK2, active compounds read low",0.995
same,normalized growth,"S. cerevisiae deletion strains, locus YGL078C, strain dbp3, active compounds read low",0.985
same,normalized growth,"S. cerevisiae deletion strains, locus YGL086W, strain mad1, active compounds read low",0.988
same,normalized growth,"S. cerevisiae deletion strains, locus YGL248W, strain PDE1, active compounds read low",0.993
same,normalized growth,[6],0.995
same,normalized growth,"S. cerevisiae deletion strains, locus YGR135W, strain pre9, active compounds read low",0.994
same,normalized growth,"S. cerevisiae deletion strains, locus YGR229C, strain SMI1, active compounds read low",0.952
same,normalized growth,"S. cerevisiae deletion strains, locus YGR252W, strain gcn5, active compounds read low",0.99
same,normalized growth,[7],0.978
same,normalized growth,"S. cerevisiae deletion strains, locus YHR079C, strain IRE1 (second series), active compounds read low",0.986
same,normalized growth,"S. cerevisiae deletion strains, locus YHR094C, strain hxt1, active compounds read low",0.983
same,normalized growth,"S. cerevisiae deletion strains, locus YHR129C, strain ARP1, active compounds read low",1
same,normalized growth,"S. cerevisiae deletion strains, locus YHR200W, strain rpn10, active compounds read low",0.987
same,normalized growth,"S. cerevisiae deletion strains, locus YIL066C, strain RNR3, active compounds read low",0.975
same,normalized growth,"S. cerevisiae deletion strains, locus YIL073C, strain SPO22, active compounds read low",0.948
same,normalized growth,"S. cerevisiae deletion strains, locus YIL125W, strain kgd1, active compounds read low",0.988
same,normalized growth,"S. cerevisiae deletion strains, locus YIR030C, strain dcg1, active compounds read low",0.983
same,normalized growth,"S. cerevisiae deletion strains, locus YJL095W, strain BCK1, active compounds read low",0.997
same,normalized growth,"S. cerevisiae deletion strains, locus YJL134W, strain LCB3, active compounds read low",1.01
same,normalized growth,"S. cerevisiae deletion strains, locus YJL168C, strain set2, active compounds read low",0.988
same,normalized growth,"S. cerevisiae deletion strains, locus YJL187C, strain SWE1 (second series), active compounds read low",0.997
same,normalized growth,[8],0.988
same,normalized growth,[9],1.01
same,normalized growth,"S. cerevisiae deletion strains, locus YKL009W, strain mrt4, active compounds read low",1
same,normalized growth,"S. cerevisiae deletion strains, locus YKL068W, active compounds read low",0.989
same,normalized growth,"S. cerevisiae deletion strains, locus YKL085W, strain MDH1 (second series), active compounds read low",0.986
same,normalized growth,"S. cerevisiae deletion strains, locus YKL085W, strain MDH1, active compounds read low",0.986
same,normalized growth,"S. cerevisiae deletion strains, locus YKL190W, strain CNB1, active compounds read low",1
same,normalized growth,"S. cerevisiae deletion strains, locus YKR001C, strain vps1, active compounds read low",0.996
same,normalized growth,[10],0.95
same,normalized growth,"S. cerevisiae deletion strains, locus YLR058C, strain SHM2, active compounds read low",0.999
same,normalized growth,"S. cerevisiae deletion strains, locus YLR102C, strain apc9, active compounds read low",0.998
same,normalized growth,[11],0.946
same,normalized growth,"S. cerevisiae deletion strains, locus YLR268W, strain sec22, active compounds read low",0.99
same,normalized growth,"S. cerevisiae deletion strains, locus YLR330W, strain CHS5, active compounds read low",1
same,normalized growth,"S. cerevisiae deletion strains, locus YLR342W, strain FKS1 (second series), active compounds read low",1.05
same,normalized growth,"S. cerevisiae deletion strains, locus YLR371W, strain rom2, active compounds read low",0.993
same,normalized growth,"S. cerevisiae deletion strains, locus YLR418C, strain cdc73, active compounds read low",0.947
same,normalized growth,"S. cerevisiae deletion strains, locus YML016C, strain PPZ1, active compounds read low",1.01
same,normalized growth,"S. cerevisiae deletion strains, locus YML032C, strain rad52, active compounds read low",0.994
same,normalized growth,"S. cerevisiae deletion strains, locus YML124C, strain tub3, active compounds read low",0.985
same,normalized growth,"S. cerevisiae deletion strains, locus YMR078C, strain ctf18, active compounds read low",0.989
same,normalized growth,"S. cerevisiae deletion strains, locus YMR223W, strain ubp8, active compounds read low",0.99
same,normalized growth,[12],1.01
same,normalized growth,[13],0.86
same,normalized growth,"S. cerevisiae deletion strains, locus YNL067W, strain RPL9B, active compounds read low",0.994
same,normalized growth,"S. cerevisiae deletion strains, locus YNL128W, strain TEP1, active compounds read low",0.995
same,normalized growth,[14],0.996
same,normalized growth,"S. cerevisiae deletion strains, locus YNL233W, strain BNI4, active compounds read low",0.996
same,normalized growth,"S. cerevisiae deletion strains, locus YNL250W, strain rad50, active compounds read low",0.982
same,normalized growth,"S. cerevisiae deletion strains, locus YNL271C, strain bni1, active compounds read low",0.997
same,normalized growth,"S. cerevisiae deletion strains, locus YNL298W, strain CLA4, active compounds read low",0.991
same,normalized growth,"S. cerevisiae deletion strains, locus YNL307C, strain MCK1, active compounds read low",0.973
same,normalized growth,[15],1
same,normalized growth,"S. cerevisiae deletion strains, locus YNR052C, strain pop2, active compounds read low",0.993
same,normalized growth,[16],0.963
same,normalized growth,"S. cerevisiae deletion strains, locus YOL012C, strain htz1",1.39
same,normalized growth,"S. cerevisiae deletion strains, locus YOL147C, strain pex11, active compounds read low",0.984
same,normalized growth,"S. cerevisiae deletion strains, locus YOR061W, strain CKA2, active compounds read low",1
same,normalized growth,"S. cerevisiae deletion strains, locus YOR069W, strain VPS5, active compounds read low",1
same,normalized growth,"S. cerevisiae deletion strains, locus YOR136W, strain idh2, active compounds read low",0.986
same,normalized growth,"S. cerevisiae deletion strains, locus YOR144C, strain elg1, active compounds read low",0.986
same,normalized growth,"S. cerevisiae deletion strains, locus YOR184W, strain ser1, active compounds read low",0.992
same,normalized growth,"S. cerevisiae deletion strains, locus YOR316C, strain cot1, active compounds read low",0.994
same,normalized growth,[17],0.999
same,normalized growth,[18],0.999
same,normalized growth,"S. cerevisiae deletion strains, locus YPR119W, strain clb2, active compounds read low",0.982
same,normalized growth,"S. cerevisiae deletion strains, locus YPR141C, strain kar3, active compounds read low",0.997
same,normalized growth,"S. cerevisiae deletion strains, locus YPR163C, strain tif3, active compounds read low",0.985
same,normalized growth,"S. cerevisiae deletion strains, locus YPR167C, strain met16, active compounds read low",0.992
same,normalized growth,"S. cerevisiae deletion strains, strain wtn01, active compounds read low",0.983
same,normalized growth,"S. cerevisiae strains, strain wild type, active compounds read low",0.999
OC1(c2ccc(F)cc2)Cc2ccccc2C2=NCCN21 (stereo not given),normalized growth,[1],0.99
same,normalized growth,[2],0.987
same,normalized growth,[3],0.997
same,normalized growth,[4],0.932
same,normalized growth,[5],0.993
same,normalized growth,[6],0.98
same,normalized growth,[7],0.903
same,normalized growth,"S. cerevisiae deletion strains, locus YHR087W, strain rtc3, active compounds read low",0.987
same,normalized growth,"S. cerevisiae deletion strains, locus YJL187C, strain SWE1, active compounds read low",1.01
same,normalized growth,[8],1
same,normalized growth,[9],0.961
same,normalized growth,[10],0.975
same,normalized growth,"S. cerevisiae deletion strains, locus YLR058C, strain SHM2 (second series), active compounds read low",0.983
same,normalized growth,"S. cerevisiae deletion strains, locus YLR085C, strain ARP6, active compounds read low",0.954
same,normalized growth,[11],0.968
same,normalized growth,"S. cerevisiae deletion strains, locus YML094W, strain GIM5, active compounds read low",0.982
same,normalized growth,"S. cerevisiae deletion strains, locus YMR219W, strain ESC1, active compounds read low",0.998
same,normalized growth,[12],0.894
same,normalized growth,[13],0.925
same,normalized growth,[14],0.985
same,normalized growth,"S. cerevisiae deletion strains, locus YNL298W, strain CLA4 (second series), active compounds read low",0.986
same,normalized growth,[15],0.992
same,normalized growth,"S. cerevisiae deletion strains, locus YNR030W, strain Alg12, active compounds read low",0.98
same,normalized growth,[16],0.93
same,normalized growth,[17],0.866
same,normalized growth,[18],0.986
same,normalized growth,"S. cerevisiae deletion strains, locus YPR135W, strain CTF4, active compounds read low",0.915
OC(CN1CCN(c2cccc(Cl)c2)CC1)C(c1ccccc1)c1ccccc1 (stereo not given),normalized growth,"S. cerevisiae deletion strains, locus YAL040C, strain CLN3, active compounds read low",0.979
same,normalized growth,"S. cerevisiae deletion strains, locus YCL061C, strain MRC1 (second series), active compounds read low",0.986
same,normalized growth,[4],0.985
same,normalized growth,"S. cerevisiae deletion strains, locus YER002W, strain NOP16, active compounds read low",1.19 [resistant] (active)
same,normalized growth,[6],1.01
same,normalized growth,[12],0.997
same,normalized growth,[14],0.992
same,normalized growth,"S. cerevisiae deletion strains, locus YNL175C, strain NOP13, active compounds read low",1.09
same,normalized growth,"S. cerevisiae deletion strains, locus YNL197C, strain WHI3, active compounds read low",0.992
same,normalized growth,"S. cerevisiae deletion strains, locus YNL224C, strain SQS1, active compounds read low",1.01
same,normalized growth,[15],0.97
same,normalized growth,"S. cerevisiae deletion strains, locus YOR083W, strain WHI5 (second series), active compounds read low",1.17 [resistant] (active)
